Assay outcomes: PubChem BioAssay, several laboratories
MCL1-BIM inh = inhibitors of human MCL1 binding to BIM-BH3 peptide; Q07820; GST-MCL1 / FITC-Bim-BH3 fluorescence polarization; inhibition, % at 10.9 µM; hit rate 0.68% among 320,000;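 active means inhibition above the mean inhibition of all tested compounds plus 3 SD, set per campaign, cut at about 40% in these data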;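 further: 0% = DMSO wells and 100% = unlabeled Bim-BH3 peptide control; higher means more loss of mP so more displacement of Bim peptide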
eLon inh = inhibitors of E. coli Lon protease; P0A9M0; purified E. coli Lon protease, fluorescence polarization; inhibition, % at 7.94 µM; hit rate 0.42% among 360,000; AID 602123; in the data active means inhibition above about 13%, passing the limit was not always enough;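 further: 0% = enzyme with probe and DMSO and 100% = no enzyme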
Bcl-xL primary = inhibitors of human Bcl-xL; hit rate 0.7% among 320,000; Q07817; GST-Bcl-xL / FITC-Bim BH3 peptide fluorescence polarization; inhibition, % at 10.9 µM;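 active means inhibition above the mean of all tested compounds plus 3 SD, cutoff set per campaign, cut at about 30% in these data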;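 further: 0% = DMSO wells and 100% = unlabeled Bim-BH3 peptide competitor; inhibitors lower millipolarization by displacing the labeled peptide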
Target sequence (Q07817 whole entry, looked up): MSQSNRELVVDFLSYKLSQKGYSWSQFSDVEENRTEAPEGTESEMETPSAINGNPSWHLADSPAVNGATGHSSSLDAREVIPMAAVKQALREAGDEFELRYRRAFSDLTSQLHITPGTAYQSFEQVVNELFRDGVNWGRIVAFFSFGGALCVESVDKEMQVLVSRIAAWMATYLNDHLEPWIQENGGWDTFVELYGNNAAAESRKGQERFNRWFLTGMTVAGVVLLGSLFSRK
EBV gp42 inh = inhibitors of Epstein-Barr virus glycoprotein 42 | Q1HVG2 | Fluorescence polarization binding assay, mP read-out | inhibition, % (tested at 21.74 µM) | hit rate 0.42% among 220,000 | AID 1085; in the data active means inhibition above about 50%
Target sequence (Q1HVG2 whole entry, looked up): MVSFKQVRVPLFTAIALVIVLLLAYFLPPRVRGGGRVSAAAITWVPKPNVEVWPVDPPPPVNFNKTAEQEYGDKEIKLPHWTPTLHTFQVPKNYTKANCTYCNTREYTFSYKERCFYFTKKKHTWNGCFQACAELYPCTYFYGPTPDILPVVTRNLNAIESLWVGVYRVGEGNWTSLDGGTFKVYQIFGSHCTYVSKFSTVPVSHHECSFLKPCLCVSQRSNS
GLD-1 TGE inh = GLD-1-TGE RNA interaction inhibition (C. elegans); inhibition, % at 5.96 µM; hit rate 0.44% among 320,000; purified GLD-1 + fluorescein TGE RNA, fluorescence polarization; Q17339;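 active means percent inhibition above a per-plate cutoff, the plate mean of test compounds plus 3 SD, cut at about 30% in these data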;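 further: 0% = DMSO wells with GLD-1 and probe and 100% = wells lacking GLD-1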
MEX-5 binding = C. elegans MEX-5 TCR-2 RNA binding activity; hit rate 0.38% among 300,000; activity score (negative = inhibition of binding), % at 10 µM; MEX-5/FITC-TCR2 RNA binding, fluorescence polarization; stronger effect = lower value; Q9XUB2; AID 1832;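 active means inhibition past about -25% in most replicates, and total fluorescence under double the plate's negative control median, limit read from the data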;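 further: 0% = DMSO and -100% = 5 µM competing unlabeled TCR2 RNA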
BCLXL inh confirm = counter-screen for MCL1 inhibitors: confirmation of human Bcl-xL inhibitors. shares compounds with MCL1-BIM inh. inhibition, % at 10.9 µM. hit rate 54% among 1,700. GST-Bcl-xL / FITC-Bim BH3 peptide FP binding;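 active means inhibition above a cutoff equal to the mean inhibition of all tested compounds plus 3 SD, cut at about 30% in these data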;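 further: 0% = DMSO wells and 100% = unlabeled Bim BH3 control peptide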
MCL1 BIM confirm = MCL1-BIM-BH3 interaction inhibition, confirmation. inhibition, % at 10.9 µM. shares compounds with MCL1-BIM inh. hit rate 61% among 1,700. GST-MCL1 / FITC-Bim-BH3 fluorescence polarization;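 active means inhibition above the average of all tested compounds plus 3 SD, cut at about 40% in these data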;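 further: 0% = DMSO wells and 100% = unlabeled Bim-BH3 control peptide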
Active calls of the source: *; ? = inconclusive; . = not tested or not shown; + = active, no number. In the library only some 1.5% were active in any assay of this set; here they are far more common.

SMILES | MCL1-BIM inh | eLon inh | Bcl-xL primary | EBV gp42 inh | GLD-1 TGE inh | MEX-5 binding | BCLXL inh confirm | MCL1 BIM confirm
COc1cccc2c(=O)c3cccc(N)c3[nH]c12 | 87* | 7 | 63* | -10 | 13 | -4 | 44* | 42*
CC(C)Cc1cc(C(=O)O)n[nH]1 | -10 | -7 | -6 | -13 | -2 | -5 | . | .
C=CCOc1c(Br)cc(C2C3=C(CCCC3=O)N(C)C3=C2C(=O)CCC3)cc1OCC | 43* | -12 | 22 | 6 | 10 | 0 | 7 | 23
COc1cc(N)c(Cc2nccc3cc(OC)c(OC)cc23)cc1OC | 121* | -12 | 115* | -2 | 17 | -1 | 18 | 19
CC(C)OCCCn1c(=NC(=O)c2cccs2)c(C#N)cc2c(=O)n3ccccc3nc21 | 114* | 2 | 106* | 33 | 58* | ? | 23 | 28
Cc1ccccc1N1CCN(C2=NC(=O)/C(=C\c3cccs3)S2)CC1 | 46* | -2 | 8 | -19 | 4 | -1 | 11 | 22
COC1=CC(=O)C(O)=C(CCCCCCC/C=C/CCCCCCCC2=C(O)C(=O)C=C(OC)C2=O)C1=O | 107* | 1 | 45* | . | 4 | 1 | 32* | 81*
CN1C(=O)c2ccccc2C(C(=O)O)C1c1cccc(Cl)c1 (stereo not given) | -7 | 0 | 0 | -8 | -2 | 0 | . | .
COC(=O)c1noc(C)c1-c1ccnn1C(=O)c1ccc(C)cc1 | 5 | -10 | -2 | 6 | 9 | 3 | . | .
C=CCN1C(=O)C2(OCCO2)c2cc(C)ccc21 | 40* | 2 | 19 | . | 8 | 1 | 4 | 1
Oc1cccc(C=Nc2cccc3ccccc23)c1O | 66* | -8 | 38* | . | 24 | -4 | 31* | 52*
C=CCN(c1ccccc1)S(=O)(=O)c1cc2c(cc1C)N(C)CCO2 | 5 | 0 | 3 | . | -2 | 0 | . | .
CC(C)CN(C(=O)COC(=O)c1cc2c(s1)CCC2)C1CCS(=O)(=O)C1 (stereo not given) | 42* | 4 | 8 | 19 | 6 | 0 | -1 | 31
O=C(c1ccccc1)c1nn(-c2ccccc2)c(=O)cc1C(F)(F)F | -3 | -3 | 8 | -2 | -2 | 2 | . | .
O=C1CCCc2ccccc2N1Cc1ccccc1Cl | 1 | -5 | 2 | -13 | 8 | 3 | . | .
CCNC(=O)c1cc(S(=O)(=O)N(C)C)c(Cl)cc1Cl | 4 | -3 | 4 | 4 | -4 | -3 | . | .
Cc1c(N)cccc1N | 52* | 0 | 69* | . | -34 | . | 28 | 29
CC(=O)N=c1c(C#N)cc2c(=O)n3ccccc3nc2n1CCCOC(C)C | 15 | -9 | 12 | -7 | 3 | 6 | . | .
CC(c1nc2ccccc2c(=O)[nH]1)N(C)c1ccc2ccccc2c1 (stereo not given) | 87* | 20 | 74* | 6 | 78* | 3 | 12 | 22
CCCCNC(=O)Cn1c(=O)c2c(ncn2CC)n(Cc2ccccc2)c1=O | 4 | -4 | 5 | . | 0 | 1 | . | .
O=C(OCCN1C(=O)c2ccccc2C1=O)c1ccccc1 | 2 | -17 | 1 | -15 | 2 | . | . | .
CC(=O)c1ccccc1NC(=O)COC(=O)c1cc[n+]([O-])cc1 | . | -10 | . | . | 3 | . | . | .
CCOc1cc(/C=C(/C#N)c2nc3ccccc3[nH]2)ccc1Oc1ccc([N+](=O)[O-])cn1 | 1 | -12 | -4 | -7 | -3 | 0 | . | .
C/C(=N\Nc1ncnc2sc(C)c(C)c12)c1ccccn1 | 101* | -25 | 101* | . | 25 | ? | + | +
CC(C(=O)Nc1ccc(O)cc1C(=O)O)N1C(=O)/C(=C\c2cccs2)SC1=S (stereo not given) | 58* | 0 | 28 | . | -6 | -9 | 27 | 39
N#CC(C(=O)NCCc1ccccc1)c1nc2ccccc2nc1N1CCCCC1 (stereo not given) | 3 | 5 | 8 | 22 | 4 | ? | . | .
O=C1C2CCCN2C(c2ccc(Br)cc2)N1c1ccc(F)cc1 (stereo not given) | 5 | 1 | 7 | -14 | 6 | -5 | . | .
CN(C)C=NC(=O)c1ccc(N2CCN(c3ncc(C(F)(F)F)cc3Cl)CC2)cc1 | -4 | -3 | 1 | -17 | 4 | 0 | . | .
